The results in this text go back to publication PMC4336329 (PLoS ONE, 2015).

Screen size: about 310,000 compounds; about 14,000 (4.5%) showed an effect of 50% or more. Effects have a minus sign here. Shown is part of a subset that was picked to be rich in strong results.
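Also: peak tail current of the secondary pulse compared with the same well before compound.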

In the test the target is human ether-à-go-go-related gene (hERG) potassium channel (human, UniProt Q12809). Description: primary screen, population patch clamp on CHO cells stably expressing hERG; higher = less effect of the substance.
Sequence of human ether-à-go-go-related gene (hERG) potassium channel (Q12809 whole entry, looked up): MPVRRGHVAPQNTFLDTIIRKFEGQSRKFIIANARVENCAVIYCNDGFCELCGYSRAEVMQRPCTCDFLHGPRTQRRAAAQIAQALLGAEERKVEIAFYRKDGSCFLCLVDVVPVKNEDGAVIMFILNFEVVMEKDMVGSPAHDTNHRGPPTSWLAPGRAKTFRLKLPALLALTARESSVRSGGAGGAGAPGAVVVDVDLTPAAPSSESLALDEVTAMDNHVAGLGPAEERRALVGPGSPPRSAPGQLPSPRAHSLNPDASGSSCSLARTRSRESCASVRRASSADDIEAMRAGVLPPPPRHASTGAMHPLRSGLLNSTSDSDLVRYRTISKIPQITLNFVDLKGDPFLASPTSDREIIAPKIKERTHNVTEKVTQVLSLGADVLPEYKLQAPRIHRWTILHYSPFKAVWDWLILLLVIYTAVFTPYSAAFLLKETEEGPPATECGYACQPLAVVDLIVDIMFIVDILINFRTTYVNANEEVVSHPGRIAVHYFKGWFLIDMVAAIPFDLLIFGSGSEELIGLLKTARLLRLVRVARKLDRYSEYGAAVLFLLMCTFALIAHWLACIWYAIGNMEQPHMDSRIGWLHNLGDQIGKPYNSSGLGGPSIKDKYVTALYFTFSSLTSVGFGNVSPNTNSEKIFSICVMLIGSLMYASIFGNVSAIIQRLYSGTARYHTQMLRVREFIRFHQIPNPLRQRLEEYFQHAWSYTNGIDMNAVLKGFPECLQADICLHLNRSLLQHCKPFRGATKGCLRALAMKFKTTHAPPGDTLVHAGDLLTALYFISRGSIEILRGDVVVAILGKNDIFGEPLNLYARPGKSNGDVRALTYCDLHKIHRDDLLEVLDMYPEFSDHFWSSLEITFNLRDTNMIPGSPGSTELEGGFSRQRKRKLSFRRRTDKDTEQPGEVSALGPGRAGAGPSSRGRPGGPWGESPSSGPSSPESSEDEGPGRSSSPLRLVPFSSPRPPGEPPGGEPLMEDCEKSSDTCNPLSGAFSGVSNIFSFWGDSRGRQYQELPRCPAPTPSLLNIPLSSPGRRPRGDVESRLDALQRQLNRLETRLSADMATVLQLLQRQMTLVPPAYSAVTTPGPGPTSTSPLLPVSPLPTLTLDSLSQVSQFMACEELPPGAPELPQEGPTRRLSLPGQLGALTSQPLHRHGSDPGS
For `COc1ccc(NC(=O)CN2CCCC2)cc1`, the “hERG current change (%, negative = inhibition) at 10uM” value amounted to 15.7%. The same measure for `O=C(N/N=C/c1cccc([N+](=O)[O-])c1)C1CC(=O)N(c2ccc(Br)cc2)C1` (centres unmarked): -46.6%; for `Cc1ccc(C(=O)NCC(=O)OCC(=O)c2c(N)n(C)c(=O)n(C)c2=O)s1`: 9.14%. As to `NC(=S)N1OC[C@@H]2COc3ccc4ccccc4c3[C@@H]21`, the “hERG current change (%, negative = inhibition) at 10uM” value is listed as 4.27%. `COc1ccccc1C(=O)NCCC(=O)NCc1ccncc1`: the “hERG current change (%, negative = inhibition) at 10uM” value was -4.37%.

Regarding `COc1ccc(-n2c(Cc3ccccc3)nc3ccccc3c2=O)cc1`, the “hERG current change (%, negative = inhibition) at 10uM” value was -92.8%.

For `COc1cccc(C(=O)C2CN(c3ccccc3)CC2c2ccc(Cl)cc2)c1` (centres unmarked), the “hERG current change (%, negative = inhibition) at 10uM” value is given as 5.04%.

Turning to `Cc1c(C)n(CCc2ccccc2)c2ncnc(NCCCN(C)C)c12`, the “hERG current change (%, negative = inhibition) at 10uM” value is given as -58%. With `COCc1ccc(C(=O)N(C)CC2CCCN(CCc3ccccc3F)C2)o1` (centres unmarked), the “hERG current change (%, negative = inhibition) at 10uM” value was -41%. Consider `CCN1CCN(c2ccc(S(=O)(=O)N3CCCC3)cn2)CC1`, for which the “hERG current change (%, negative = inhibition) at 10uM” value is given as 16.2%. Take `Cc1ccc(Nc2ccc(C(=O)O)cc2[N+](=O)[O-])cc1`: the “hERG current change (%, negative = inhibition) at 10uM” value is reported as 15.1%. For `CC(C)c1ccc(C(=O)NCCCN(C)C)cc1`, the “hERG current change (%, negative = inhibition) at 10uM” value is reported as -17.1%.

On to `O=C(CN1CCN(S(=O)(=O)c2ccc(Cl)cc2)CC1)Nc1ccc2c(c1)OCO2`, for which the “hERG current change (%, negative = inhibition) at 10uM” value is -65%.

Regarding `O=C(NCC1CC1)c1cc(-c2ccccc2)nn1CC1CC(c2cccnc2)=NO1` (centres unmarked), the “hERG current change (%, negative = inhibition) at 10uM” value worked out at -25%. On to `CCCOC(=O)c1ccc(O)cc1`, for which the “hERG current change (%, negative = inhibition) at 10uM” value is on record as 16.5%. With `Cc1ccc(OCC(O)Cn2c(=N)n(CCN3CCCCC3)c3ccccc32)cc1.Cl` (centres unmarked), the “hERG current change (%, negative = inhibition) at 10uM” value is -72.9%. Consider `O=C(CCc1ccc(S(=O)(=O)N2CCOCC2)cc1)N/N=C/c1ccc(O)c(O)c1O`, for which the “hERG current change (%, negative = inhibition) at 10uM” value is listed as 18.9%. On to `CCCCc1cc(C)c(S(=O)(=O)c2ccccc2C)c(=O)[nH]1`, for which the “hERG current change (%, negative = inhibition) at 10uM” value turned out to be 3.69%. Turning to `CCc1nc(CN2CCN(c3cc(C(F)(F)F)ccn3)CC2)c(C)[nH]1`, the “hERG current change (%, negative = inhibition) at 10uM” value is reported as -45.2%. In the case of `CCC(N=c1cc(-c2ccc(OC)c(OC)c2)oc2ccc(C)cc12)C(=O)O` (centres unmarked), the “hERG current change (%, negative = inhibition) at 10uM” value was determined as -20.7%. Turning to `CC(C)CN1CCC(=O)N([C@H](CN=[N+]=[N-])Cc2ccccc2)CC1`, the “hERG current change (%, negative = inhibition) at 10uM” value came to -22.9%. As to `O=[N+]([O-])c1cccnc1N1CCCCC1`, the “hERG current change (%, negative = inhibition) at 10uM” value is on record as 5.7%. Turning to `Cc1ccc(C2c3[nH]c4ccccc4c3C[C@H]3C(=O)N(c4ccccc4C(=O)N4CCC[C@@H]4C(=O)O)C(=O)N23)cc1` (some centres unmarked), the “hERG current change (%, negative = inhibition) at 10uM” value amounted to -0.654%. For `O=C(Nc1ccc(N2CCN(C(=O)c3ccco3)CC2)c(Cl)c1)c1c(F)c(F)c(F)c(F)c1F` the value was -32.1%. For `CCn1ccnc1CN(C)Cc1nc(CCC(C)C)no1` the value was 4.23%; for `CCN(CC)c1ccc(S(=O)(=O)N2CCOCC2)cc1NC(=O)COC(=O)COc1ccccc1C`, 12.7%; for `Cc1sc2nc(SC3CCOC3=O)n(Cc3ccccc3)c(=O)c2c1C` (centres unmarked), -9.22%. Take `CC(/C=N/NC(=O)c1ccccc1F)=C\c1ccccc1`: the “hERG current change (%, negative = inhibition) at 10uM” value was 12.7%. Take `CCCCn1c(-c2cccc(C)c2)nc2cc3[nH]c(=O)c(C(C)C)nc3cc21`: the “hERG current change (%, negative = inhibition) at 10uM” value worked out at 0.235%. With `CS(=O)(=O)N(CC(=O)NC1CCCCCC1)Cc1ccccc1`, the “hERG current change (%, negative = inhibition) at 10uM” value is reported as -1.26%. As for `COc1cccc(CC2(CO)CCN(C(=O)NCCc3ccccc3)CC2)c1`, the “hERG current change (%, negative = inhibition) at 10uM” value is recorded as 0.136%. The same measure for `Cc1cc(OCc2cc(C(=O)N3CCC(Oc4cccnc4)CC3)no2)cc(C)c1Cl`: 9.06%; for `CC(C)C(NC(=O)c1ccccc1)C(=O)NC1CCCc2ccccc21` (centres unmarked): 15%. The same measure for `CSc1ccc(CN2CCCCCC2)cc1`: -35%; for `COc1ccc(-n2c(SCC(=O)O)nc3sc4c(c3c2=O)CCC4)cc1`: 18.9%; for `CCC1CCCCN1C(=O)CSc1nnc(CNC(=O)COc2ccc(Cl)cc2)o1` (centres unmarked): -32.5%. As to `CNC(=O)C(Sc1nc(C)nc2c1oc1ccccc12)C(C)=O` (centres unmarked), the “hERG current change (%, negative = inhibition) at 10uM” value is on record as 2.63%. As to `Cc1ccc(C)c(S(=O)(=O)NCc2ccc(C(=O)N3CCN(c4ccccc4)CC3)cc2)c1`, the “hERG current change (%, negative = inhibition) at 10uM” value was -3.21%. For the molecule `Cc1cc(Br)ccc1NC(=O)CN1CCN(c2ccccn2)CC1`, the “hERG current change (%, negative = inhibition) at 10uM” value was -71.5%. The same measure for `O=C(NCc1nnc2c3ccccc3c(-c3ccccc3)nn12)c1ccc(Cl)cc1`: -52.4%. Take `Cc1nc2sccn2c(=O)c1S(=O)(=O)N1CCN(c2ccccc2)CC1`: the “hERG current change (%, negative = inhibition) at 10uM” value is -11.2%.

Regarding `COc1ccc(-c2nsc3c(N4CCCCC4C)ncnc23)cc1` (centres unmarked), the “hERG current change (%, negative = inhibition) at 10uM” value was 33.3%. Turning to `O=C(Nc1ccc(Cl)cc1)N(C1=NCCC1)c1ccc(OC(F)F)cc1`, the “hERG current change (%, negative = inhibition) at 10uM” value was -8.02%. Consider `Cc1ccc(OCCOCCN2CCCC2)c(Br)c1.O=C(O)C(=O)O`, for which the “hERG current change (%, negative = inhibition) at 10uM” value is listed as -24.7%. On to `O=C(NC1CC2CCCC(C1)N2C(=O)Nc1ccccc1)c1ccncc1` (centres unmarked), for which the “hERG current change (%, negative = inhibition) at 10uM” value is 0.052%. Take `COC(=O)CNC(=O)c1ccccc1C`: the “hERG current change (%, negative = inhibition) at 10uM” value is 11.2%. Take `COc1cccc(C(O)c2nc3ccccc3n2C)c1` (centres unmarked): the “hERG current change (%, negative = inhibition) at 10uM” value is listed as 3.27%. For the molecule `O=C(O)c1ccc(NC(=O)c2cccs2)cc1`, the “hERG current change (%, negative = inhibition) at 10uM” value was 10.1%. As to `COc1cc2c(cc1OC)CN(Cc1cc(=O)oc3cc(C)c(Cl)cc13)CC2`, the “hERG current change (%, negative = inhibition) at 10uM” value is -14.3%.

Consider `Clc1ccc(OCCCn2cncn2)cc1Cl`, for which the “hERG current change (%, negative = inhibition) at 10uM” value was -12.2%.

`COc1ccc2cc(C(=O)N3CCC(Cc4ccccc4)CC3)[nH]c2c1`: the “hERG current change (%, negative = inhibition) at 10uM” value is 25.5%. `CCOC(=O)c1c(C)[nH]c(C)c1S(=O)(=O)N1CCCCC1`: the “hERG current change (%, negative = inhibition) at 10uM” value is reported as 15.9%. For the molecule `CCOC(=O)c1[nH]c(C)c(C(=O)OCC(=O)N(Cc2ccccc2)C(C)C)c1C`, the “hERG current change (%, negative = inhibition) at 10uM” value stood at -15.8%. As for `CCN1CCN(c2ncnc3c2c(-c2ccccc2)cn3-c2ccc(F)cc2)CC1`, the “hERG current change (%, negative = inhibition) at 10uM” value was -74.5%. In the case of `O=C(COC(=O)C1CC2C=CC1C2)Nc1cccc(S(=O)(=O)N2CCCCCC2)c1` (centres unmarked), the “hERG current change (%, negative = inhibition) at 10uM” value was -23.2%.

Regarding `O=C(CN1CCCCCC1)N/N=C/c1ccc(Cl)c(Cl)c1`, the “hERG current change (%, negative = inhibition) at 10uM” value was -60%. Consider `CCOc1cccc2sc(N(CCN(C)C)C(=O)c3cc4ccccc4cc3OC)nc12.Cl`, for which the “hERG current change (%, negative = inhibition) at 10uM” value is on record as -68.1%. As for `O=C(COC(=O)/C=C/c1ccc([N+](=O)[O-])cc1)NCc1ccccc1`, the “hERG current change (%, negative = inhibition) at 10uM” value is 2.07%.

`O=C(NC1CCCN(Cc2ccc(Cl)cc2)C1)c1c(F)ccc(F)c1F` (centres unmarked): the “hERG current change (%, negative = inhibition) at 10uM” value is -75.3%. `Cc1cc(OC(C)C(=O)NCCN2CCOCC2)c2c(C)c(C)c(=O)oc2c1` (centres unmarked): the “hERG current change (%, negative = inhibition) at 10uM” value was 9.89%.

In the case of `CCOc1ccccc1N(C(=O)c1ccccc1Cl)C1=NC(C)(C)CS1`, the “hERG current change (%, negative = inhibition) at 10uM” value was -2.51%. Turning to `O=C(NCCc1c[nH]c2ccccc12)/C(=C\c1cccnc1)NC(=O)c1cccs1`, the “hERG current change (%, negative = inhibition) at 10uM” value was -17%. The same measure for `COc1ccc(-c2nnc(SCc3nnc(-c4ccccc4)o3)n2C)cc1OC`: -54.3%.

As to `O=C(COC(=O)c1cc(NS(=O)(=O)c2cccs2)ccc1O)Nc1ccc(F)c(F)c1F`, the “hERG current change (%, negative = inhibition) at 10uM” value is given as 4.87%. Take `Cc1cc(C)n(-c2nc(NCCCO)c3c4c(sc3n2)CCCC4)n1`: the “hERG current change (%, negative = inhibition) at 10uM” value is -17.9%.

In the case of `COc1ccccc1N1CCN(C2CCN(C3CCC(c4ccccc4)CC3)CC2)CC1.O=C(O)C(=O)O` (centres unmarked), the “hERG current change (%, negative = inhibition) at 10uM” value is -74.1%. The same measure for `O=C(CN1CCCc2ccccc21)N/N=C/c1ccc(O)cc1O`: -29.1%; for `CC(C)(C)c1ccc(C(=O)N2CCC(C(=O)NC3CC3)CC2)cc1`: -2.74%; for `O=c1cc(CN2CCCCC2)nc(C2CC2)[nH]1`: -2.2%. Regarding `Cc1ccc(NC(=O)CN(C)Cc2ccc(Cl)cc2)cc1`, the “hERG current change (%, negative = inhibition) at 10uM” value is on record as -8.48%. On to `Cc1cc(C(=O)NCCCN2CCOCC2)n(-c2ccccc2)n1`, for which the “hERG current change (%, negative = inhibition) at 10uM” value was determined as 19.3%. For `COc1ccc(OC)c(N(CC(=O)NC2CC3CCC2C3)S(=O)(=O)c2ccccc2)c1` (centres unmarked), the “hERG current change (%, negative = inhibition) at 10uM” value was -59.7%. For `Cc1ccc(CC(=O)NC2CCN(Cc3ccccc3)CC2)cc1` the value was -12.7%; for `CN(C)c1nc(N)c([N+](=O)[O-])c(N2CCCCCC2)n1`, 2.69%.

Turning to `COC(=O)CCn1nnc(-c2ccc(C)cc2)n1`, the “hERG current change (%, negative = inhibition) at 10uM” value is reported as 12.3%.

With `COc1ccc(CCNC(=O)CS(=O)Cc2nc(-c3ccccc3F)oc2C)cc1OC` (centres unmarked), the “hERG current change (%, negative = inhibition) at 10uM” value is 13%. The same measure for `COc1ccccc1C(CNC(=O)c1ccc(NS(=O)(=O)c2ccc(F)c(C)c2)cc1)N1CCCC1` (centres unmarked): -58.1%; for `N=c1c2c3c(sc2ncn1N)CCCC3`: 2.04%; for `CCOc1ccc(Nc2nc(NCCN3CCOCC3)nc(OC)n2)cc1`: -63.8%. For `O=C(NCc1ccccc1Cl)C(=O)NCC1OCCN1S(=O)(=O)c1cccs1` (centres unmarked) the value was -15%; for `Cc1ncc(CN2CCCC(C(=O)Nc3ccc(-c4ccco4)cc3)C2)cn1` (centres unmarked), -11.5%; for `CN(Cc1ccccc1)S(=O)(=O)c1ccc(Cl)c(C(=O)NCc2ccc3c(c2)OCO3)c1`, 5.48%. As for `Cc1ccc(C(=O)CSc2nc3ccccc3c(=O)n2N)o1`, the “hERG current change (%, negative = inhibition) at 10uM” value is listed as -1.95%. For `O=C(CCCn1c(SCc2cc(=O)n3cc(Cl)ccc3n2)nc2ccccc2c1=O)NCC1CCCO1` (centres unmarked) the value was -53.7%; for `COc1ccc(CNc2ncc(-c3cccc([N+](=O)[O-])c3)n2C)c(OC)c1OC.O=C(O)C(=O)O`, -47.5%. The same measure for `O=C(c1ccccc1)N1CCN=C1SCc1ccc([N+](=O)[O-])cc1`: -56.4%.
